Data taken from PubChem BioAssay AID2216 (Broad Institute, 2009).
Among all 300,000 compounds or so, about 3,300 (1.1%) were called active. Not shown: some 6% with an inconclusive outcome. This excerpt belongs to a sample that is enriched for actives. Unmarked numbers belong to inactive results.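 Rule for the calls: active = more than half of the replicate wells show a fall in the fluorescence ratio signal beyond about 16% (limit read from the data, passing the limit was not always enough); inconclusive = exactly half of the replicate wells pass the set limit; inactive = fewer than half of replicates pass the limit.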

tested on: Ran GTPase (GTP-bound) - importin-beta complex; test: disruptors of Ran-importin-beta complex formation – biochemical, FRET, CFP-Ran, YFP-importin-beta, homogeneous, primary screen (AID 2216); conditions: cell-free CFP-Ran/YFP-importin-beta FRET ratio; active compounds read high; concentration not given here;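 note: 0% = DMSO wells and 100% = Ran loaded with GDP instead of GTP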

SMILES | inhibition
COC(=O)C1=CN(Cc2ccc(OC)cc2)C=C(C(=O)OC)C1c1ccc(O)c(OC)c1 | 18.3% (active)
CCS(=O)(=O)Nc1cc(C(=O)OC)ccc1C(=O)OC | 4.57%
COC(=O)C1=CN(C)C=C(C(=O)OC)C1c1ccc(Cl)cc1Cl | 2.63%
CS(=O)(=O)N(CC(O)Cn1c2ccccc2c2ccccc21)c1cccc2ccccc12 (configuration not stated) | 2.16%
O=C(Nc1ncccc1O)c1ccc(C(=O)c2ccccc2)cc1 | -5%
O=C(Nc1ccccc1-c1nc2ccccc2[nH]c1=O)c1cccs1 | -0.663%
Cc1ccc2nnn(Cc3cccc(C(C)(C)C)c3O)c2c1 | 9.31%
COc1cccc(NC(C)=[N+](C)CCNS(=O)(=O)c2ccc(Cl)cc2)c1 | -6.06%
O=C(Nc1cnccn1)c1cccnc1 | 15.8% (active)
COc1ccc(NC(=O)C2COc3ccccc3O2)cc1 (configuration not stated) | 3.21%
CC1CC(=O)N(CC(=O)Nc2cccc(Cl)c2)c2ccccc2S1(=O)=O (configuration not stated) | 18.5% (active)
CSc1nc(C)cc(SC(C(C)=O)C(=O)Nc2ccccc2)n1 (configuration not stated) | -3.65%
CSc1sc(C)cc1C1C(C#N)=C(N)N(c2cccnc2)C2=C1C(=O)CCC2 (configuration not stated) | 18.2% (active)
CCC(C(=O)N1CCOCC1)n1c(C(=O)OC)cc2occc21 (configuration not stated) | -3.41%
Cn1c(NC(=O)c2ccccc2)nc2ccccc21 | 5.33%
Cc1nc(-c2ccc(F)cc2)c(CC(=O)Nc2cc(S(=O)(=O)N3CCCCC3)ccc2C)s1 | 1.23%
CC(=O)c1ccc(S(=O)(=O)N2CCN(c3nc4c(C)c(C)ccc4cc3C#N)CC2)cc1 | 6.35%
Cc1cc(C)cc(NS(=O)(=O)c2ccc(Oc3ncc(C(F)(F)F)cc3Cl)cc2)c1 | 1.58%
COc1ccc(C(CNC(=O)c2cccc(S(=O)(=O)Nc3ccccc3Cl)c2)N2CCOCC2)cc1 (configuration not stated) | 10.7%
CC(=O)c1ccc(S(=O)(=O)NC2CC(=O)N(c3ccc4c(c3)OCCO4)C2)cc1 (configuration not stated) | -0.763%
Cc1cccn2c(=O)c3cc(C(=O)NCCN4CCOCC4)c(=N)n(Cc4cccnc4)c3nc12 | 167% (active)

SMILES | inhibition
Clc1cccc(Cl)c1OCCOCCNCc1ccccc1 | 0.589%
CCOC(=O)C1CCN(Cc2c(C(=O)N3CCOCC3)nc3c(C)cccn23)CC1 | -0.645%
COc1ccc(/C=C(\C#N)C(=O)OCC(=O)N(C)C2CCS(=O)(=O)C2)cc1 (configuration not stated) | 1.11%
CCOc1ccccc1N(CC(=O)Nc1ccccc1C(=O)OC)S(C)(=O)=O | 2.19%
Cc1ccc(NC(=O)CSCC(=O)Nc2sccc2C#N)cc1 | -2.13%
COC(=O)Cc1ccc(Oc2ncc(C(F)(F)F)cc2Cl)cc1 | 106% (active)
CC(=O)Nc1ccc(Nc2c3ccccc3nc3ccccc23)cc1 | 52.8% (active)
COC(=O)c1cc(OC)c(OC)cc1NC(=O)CSc1ccc(C)cc1 | -0.733%
Cc1cccn2c(=O)nc(SCC(=O)NCc3ccccc3Cl)nc12 | -2.28%
CCCc1ccc(-c2c(C)sc(NC(=O)c3ccnn3C)c2C#N)cc1 | 69.5% (active)
CN(C)CCCn1c(N)c(C#N)c2nc(C#N)c(C#N)nc21 | 27.1% (active)
CCCCn1c(N)c(N(CCOC)C(=O)c2sc3ccccc3c2Cl)c(=O)[nH]c1=O | 7.27%
CCCCn1c(N)c(N(CCC(C)C)C(=O)CC2OC(=O)c3ccccc32)c(=O)[nH]c1=O (configuration not stated) | 0.056%
O=C(NCc1cccnc1)c1cc(S(=O)(=O)N2CCOCC2)c(Cl)cc1Cl | -0.678%
Cc1ccc(-n2nc3cc(Cl)c(NC(=O)c4ccco4)cc3n2)cc1 | -2.85%
CCCCN(C1CCS(=O)(=O)C1)S(=O)(=O)c1ccc(C(C)C)cc1 (configuration not stated) | 0.359%
Cc1ccc(OCCNC(=O)CNC(=O)c2ccc(C)c(C)c2)cc1 | 4.18%
Cc1cc(O)ccc1NC1=CC(=O)CC(C)(C)C1 | 18.8% (active)
CCCCn1c(N)c(N(CC(C)C)C(=O)c2ccc(-n3c(C)ccc3C)cc2)c(=O)[nH]c1=O | 2.98%
CCOc1ccc(NS(=O)(=O)c2ccc(C(=O)NCC(c3ccccc3OC)N3CCCC3)cc2)cc1 (configuration not stated) | -3.36%
CNC(C)C#Cc1ccc2sc3cc(OC)c(OC)cc3c(=O)c2c1 (configuration not stated) | 38.7% (active)

SMILES | inhibition
COc1ccccc1/C=C/C(=O)NC(=S)N1CCOCC1 | -1.73%
CCOc1ccc(N2CC(C(=O)NCc3ccccn3)CC2=O)cc1 (configuration not stated) | -1.93%
COCCCn1c(SCC(=O)Nc2oc(C)c3c(C)n[nH]c(=O)c23)nc2sc3c(c2c1=O)CCC3 | -0.217%
OCCCNc1nc(-c2ccccc2)c2cc(Cl)ccc2n1 | 50.7% (active)
COc1ccc(-c2cc(C(=O)N(C)CC(=O)Nc3ccccc3Cl)c3ccccc3n2)cc1OC | 0.526%
O=C1c2ccccc2S(=O)(=O)N1CC(O)Cn1c2ccccc2c2ccccc21 (configuration not stated) | 3.48%
COC(=O)c1cc2c(ccn2C)n1C | 21.8% (active)
Cc1ccc(NC(=O)COc2coc(CN3CCc4ccccc4C3)cc2=O)cc1Cl | 1.39%
Cc1ccc(C(=O)Nc2cccc3ncccc23)cc1[N+](=O)[O-] | -5.75%
COC(=O)C1=C(C)N(c2ccc(Br)cc2)C(=O)/C1=C\c1ccco1 | 5.89%
CCCCN1C(=O)/C(=C2/Sc3ccc(Cl)cc3N2CC)SC1=S | 0.428%
O=C(COC(=O)c1ccccn1)NNC(=O)c1ccc([N+](=O)[O-])cc1 | 4.26%
COc1cccc(COC(=O)C2CCN(S(=O)(=O)c3ccc(Cl)cc3)CC2)c1OC | 3.92%
COc1cc(-c2nnc(NC(=O)C3=COCCO3)o2)cc(OC)c1OC | -0.69%
CS(=O)(=O)c1ccc(C(=O)OCC(=O)NNC(=O)COc2ccc(Cl)cc2)cc1 | -2.55%
CCOC(=O)C1(Cc2cccc(OC)c2)CCN(C(C)CC(C)(C)O)CC1 (configuration not stated) | 2.47%
Cc1ccccc1N/N=C/c1ccc(N2CCOCC2)cc1 | 1.62%
COc1ccc2[nH]cc(/C=C(/C#N)S(=O)(=O)c3ccccc3)c2c1 | -20.9%
O=C(COC(=O)Cn1[nH]c(=O)c2ccccc2c1=O)Nc1c(Cl)cccc1C(F)(F)F | 0.554%
COc1ccc(C2C(C#N)=C(N)N(c3ncn[nH]3)C3=C2C(=O)CCC3)cc1 (configuration not stated) | 2.61%
